# Among all 91,000 compounds or so, about 160 (0.18%) were called active.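 The calls were made as follows: active = inhibition above the batch mean plus 3 SD and confirmed as a hit by visual image inspection (cut at about 30% in these data, passing the limit was not always enough); inconclusive = above the inhibition threshold but rejected on visual inspection; inactive = the rest.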 Shown is part of a subset that was picked to be rich in actives.
# Experiment: disruptors of actin filament network in HUVEC – imaging, phalloidin staining, high-content imaging, primary screen (AID 836)
# Conditions: HUVEC TNFa F-actin phalloidin imaging, at 2 µM, active compounds read high
row,Compound,inhibition
1,CC(=O)N1Cc2ccccc2CC1C(=O)O (stereo unspecified),-11.9% (inactive)
2,O=C(CCCN1C(=O)c2cccc3cccc(c23)C1=O)N1CCN(Cc2ccc3c(c2)OCO3)CC1,21% (inactive)
3,NC(=O)COc1ccc(/C=N/NC(=O)C2CCCN2S(=O)(=O)c2ccc(Cl)cc2)cc1 (stereo unspecified),-7.7% (inactive)
4,Cc1ccc(NC(=S)Nc2ncccc2C)c(C)c1,-17.2% (inactive)
5,Oc1ccccc1/C=N/n1c(-c2cccs2)n[nH]c1=S,-11.3% (inactive)
6,Fc1ccccc1COc1ccccc1CNCc1ccncc1,-4.1% (inactive)
7,CC1CC(C)CN(S(=O)(=O)c2cccc(C(=O)N3C(=O)c4cccc(N)c4C3=O)c2)C1 (stereo unspecified),-15.2% (inactive)
8,Cc1ccc(-c2nc(C)sc2CC(=O)O)cc1,7.2% (inactive)
9,CSc1ccc(C#N)cc1NC(=O)c1cccc(Cl)c1,3.3% (inactive)
10,CCOC(=O)CC(=O)CSc1nc(-c2ccccc2)cc(-c2ccc(Cl)cc2)c1C#N,-2.9% (inactive)
11,COc1cc(C2CC(=O)c3cnc(NC(C)=O)nc3C2)cc(OC)c1OC (stereo unspecified),-1.6% (inactive)
12,CCOC(=O)N1CCN(c2c(NCCCN3CCCC(C)C3)c(=O)c2=O)CC1 (stereo unspecified),8.2% (inactive)
13,Cc1c(Br)c([N+](=O)[O-])nn1C(C)C(=O)Nc1nccs1 (stereo unspecified),7.3% (inactive)
14,Cn1c2ccccc2n2c(=O)c(=O)n(CC(=O)c3ccc(F)cc3)nc12,-17.3% (inactive)
15,O=C(Nc1ncc2c(n1)CC(c1ccco1)CC2=O)c1ccc(Cl)cc1 (stereo unspecified),100% (active)
16,CCn1cc(C(=O)N/N=C(/C)c2ccc(F)cc2)c(=O)c2cc(F)c(N3CCCC3)cc21,15.8% (inactive)
17,Nc1c(-c2cccc(Cl)c2)cnn1-c1cccc([N+](=O)[O-])c1,14.9% (inactive)
18,O=C(/C=C/Nc1ccccc1OC(F)(F)F)C(F)(F)F,6.2% (inactive)
19,O=C1c2oc3ccccc3c(=O)c2C(c2cccc(O)c2)N1c1ccccn1 (stereo unspecified),-31.1% (inactive)
20,COc1cccc(C(=O)NNC(=O)c2ccccc2Br)c1,-16.2% (inactive)
21,N#C/C(=C(/O)COc1cccc2ccccc12)c1nc2ccccc2[nH]1,-7.4% (inactive)
22,CC(C)CC(=O)N1CCC(O)(CS(=O)(=O)Cc2ccccc2)CC1,34.4% (inactive)
23,C=CCn1c(-c2ccc(Cl)cc2)ccc(C#N)c1=O,-30.7% (inactive)
24,O=C(NC1CCc2ccccc21)C12CN(Cc3ccccc3)CC1C(c1cccc([N+](=O)[O-])c1)=NO2 (stereo unspecified),11.9% (inactive)

row,Compound,inhibition
1,Cc1cccc(NC(=O)c2ccc(OCC(=O)NCc3ccccc3)cc2)c1C,4.9% (inactive)
2,COc1ccc(-c2nnc(SCC(=O)NC3CCCCC3)o2)cc1OC,30.5% (active)
3,CCCNC(=S)NC1CC2CCCC(C1)N2CC(C)C (stereo unspecified),14.2% (inactive)
4,CC(C)c1ccc(/C=C/C(=O)NNC(=O)c2cccnc2)cc1,1.1% (inactive)
5,Cc1ccc(SCC(=O)NC(=O)NCc2ccco2)c(C)c1,1.6% (inactive)
6,Cc1cccc(COc2ccccc2/C=N/Nc2ccc([N+](=O)[O-])cc2)c1,15.8% (inactive)
7,Cc1ccc(-c2nc3ccccc3[nH]2)cc1NC(=O)c1sc2ccccc2c1Cl,-19% (inactive)
8,Cc1cccc(-n2cnc(C(=O)Nc3cccnc3)c2)n1,1.4% (inactive)
9,COc1cc(C2C(C(=O)OCCC#N)=C(C)NC3=C2S(=O)(=O)c2ccccc23)cc(OC)c1OC (stereo unspecified),-21.9% (inactive)
10,O=C(Nc1cccc2ncccc12)C(Cl)(Cl)Cl,17.1% (inactive)
11,O=C(O)COc1ccc(-c2nccc(-c3cccs3)n2)cc1,29.5% (inactive)
12,COC(=O)c1c(CCl)noc1C(=O)NC(C)C,-7% (inactive)
13,CCCc1ccc(-c2c(C)sc(NC(=O)c3ccnn3C)c2C#N)cc1,10% (inactive)
14,Cc1nc(C)c(C(=O)N(c2ccc(C)c(C)c2)C(C(=O)NCc2ccco2)c2ccccc2)s1 (stereo unspecified),29.1% (inactive)
15,Cc1cccc(CSc2nnc(NC(=O)CSc3nnc(C)s3)s2)c1,-21.1% (inactive)
16,COC(=O)C(C)Oc1ccc2c(-c3cccc([N+](=O)[O-])c3)cc(=O)oc2c1 (stereo unspecified),19.5% (inactive)
17,CC(C(=O)Nc1ccc(F)c(F)c1F)N1CCCCCC1 (stereo unspecified),9.4% (inactive)
18,C/C(=N/NC(=O)c1ccc(NC(=O)c2ccc(F)cc2)cc1)c1ccccc1,-18.2% (inactive)
19,CC(C)(C)Cc1nnc(NC(=O)c2cc(-c3ccccc3)nc3ccccc23)s1,15.7% (inactive)
20,N#C/C(=C1/CCCN1)c1ccccn1,-5.5% (inactive)
21,N#C/C(=C/c1ccc(Cl)cc1)NC(=O)c1ccccc1,-6.5% (inactive)
22,COc1ccc(C(=S)Nc2ccccc2)cc1,2.8% (inactive)
23,CCOC(=O)CSc1ncc(-c2cccc(Cl)c2)cn1,-17.9% (inactive)
24,CCN(CC)C(=O)CSC1c2ccccc2C(=O)N1c1ccccc1 (stereo unspecified),-35.9% (inactive)

row,Compound,inhibition
1,O=C(NC1CCCCC1)c1cc([N+](=O)[O-])ccc1N1CCOCC1,-40.7% (inactive)
2,Cc1ccccc1NC(=O)c1ccccc1NS(=O)(=O)c1cccc2cccnc12,-7.4% (inactive)
3,O=C(CCc1ccc(S(=O)(=O)NC2CCCCC2)cc1)NCc1ccccc1,-16.8% (inactive)
4,C=CCNC(=O)c1sc(SC)cc1-c1ccc(Cl)cc1,7.4% (inactive)
5,O=C(Cc1ccc(S(=O)(=O)N2CCOCC2)s1)NCCC(c1ccccc1)c1ccccc1,4.8% (inactive)
6,O=C(/C=C/c1cc2c(cc1Br)OCO2)NCc1ccc(Cl)cc1,7.8% (inactive)
7,COc1cc(C(=S)N2CCOCC2)cc(OC)c1OC(=O)c1cc([N+](=O)[O-])c(C)c([N+](=O)[O-])c1,-7.7% (inactive)
8,Cc1ccc(C)c(NC(=O)C2Cc3ccccc3CN2C(=O)OCc2ccccc2)c1 (stereo unspecified),26.6% (inactive)
9,O=C(Cn1ccc([N+](=O)[O-])n1)NCc1cccs1,-5.1% (inactive)
10,COC(=O)c1ccc(C(=O)OC)c(NC(=S)N2CCCCC2)c1,-4.3% (inactive)
11,COc1ccc(Nc2nc(-c3ccccc3)cs2)cc1,11.3% (inactive)
12,Cc1cc(N=CC2=C(O)CCCC2=O)no1,3.6% (inactive)
13,CCCCNC(=O)CCn1c(=S)[nH]c2cc3c(cc2c1=O)OCO3,-16.1% (inactive)
14,Cc1cccc(NC(=S)N2CCC(c3nc4ccccc4s3)CC2)c1,-9.4% (inactive)
15,Cc1[nH]c2ccccc2c1C(=O)COC(=O)C(C)C,-13% (inactive)
16,COc1ccccc1OCCNc1cc(N2CCOCC2)ccc1[N+](=O)[O-],5.1% (inactive)
17,Cc1c(CCO)c(=O)[nH]n1C(=O)c1c(F)cccc1F,14.6% (inactive)
18,O=C1c2cccc3cc(Br)cc(c23)C(=O)N1Nc1ccccc1,-0.3% (inactive)
19,COc1ccc(O)c(C(=O)c2cnc3onc(C(C)C)c3c2)c1,0.9% (inactive)
20,CCOC(=O)Cn1c(SC)nc2sc3c(c2c1=O)CC(C)(C)OC3,81.7% (active)
21,CCOc1ccc(-c2c(C)n([O-])c3c([n+]2=O)CCCC3)cc1,-18.2% (inactive)
22,COc1ccc(CCN(C(=O)COc2ccccc2)c2nc(-c3ccccc3)cs2)cc1OC,-22.5% (inactive)
23,CCC(C)n1c(-c2cc(OC)c(OC)c(OC)c2)nc2nc3ccccc3nc21 (stereo unspecified),-3.2% (inactive)
24,O=C1COc2ccc(NC(=O)N3CCN(c4ccc(F)cc4)CC3)cc2N1,-1.9% (inactive)

row,Compound,inhibition
1,COc1ccccc1NC(=O)[C@H](COCc1ccccc1)NC(=O)OC(C)(C)C,-9.9% (inactive)
2,COc1cc(/C=N/O)cc(Br)c1OCc1cccc(Cl)c1,-41.4% (inactive)
3,COc1cc(C(=O)NC(=S)NCc2ccco2)cc(OC)c1OC,-26% (inactive)
4,O=c1oc2c(Cl)cc(Cl)cc2cc1-c1nnc(Nc2ccccc2F)s1,5% (inactive)
5,O=C(CSc1ccccc1)Nc1ccc(NC(=O)c2ccco2)cc1,20.5% (inactive)
6,COc1ccc(CCNC(=O)CSc2nnc(-c3cccc(F)c3)o2)cc1OC,2.3% (inactive)
7,COc1nc(-c2ccc(Cl)cc2)ccc1-c1noc(-c2cccs2)n1,19.6% (inactive)
8,CCCn1nnnc1NC(=O)COc1ccc(Cl)cc1C,0.8% (inactive)
9,CC1=C(C(=O)Nc2ccc(Cl)cc2)C(c2ccco2)NC(=O)N1 (stereo unspecified),-60.1% (inactive)
10,CC(Oc1ccc(-c2ccccc2)c(F)c1)c1ccn(S(=O)(=O)c2cccc3ccccc23)n1 (stereo unspecified),1.3% (inactive)
11,Cn1sc(NC(=O)c2ccccc2)nc1=O,-7.1% (inactive)
12,O=c1c2ccccc2nc2n1C(CSc1ccc(Cl)cc1)CN2 (stereo unspecified),-15.2% (inactive)
13,COc1ccc(Cl)cc1NC(=O)CN(C)C(=O)CNC(=O)C12CC3CC(CC(C3)C1)C2,16% (inactive)
14,CN1OC(COC(=O)c2ccc(Cl)cc2)CC1c1ccccc1 (stereo unspecified),6.5% (inactive)
15,Cc1n[nH]c(=O)n1-c1ccc(Oc2ccccc2)cc1,22.6% (inactive)
16,O=[N+]([O-])c1cccc(-c2nnc3c4ccccc4c4ccccc4n23)c1,5.3% (inactive)
17,CC1CCc2c(c3ccccc3[nH]c2=O)O1 (stereo unspecified),3% (inactive)
18,CCNC(=S)Nc1cccc(Cl)c1C,11.2% (inactive)
19,O=C(/C=C/c1ccccc1)N/C(=C/c1ccccc1)C(=O)Nc1ccccc1O,-50.9% (inactive)
20,CC1=NN(C(=O)Cc2ccc(C)cc2)C(O)(c2cccnc2)C1 (stereo unspecified),5.3% (inactive)
21,CC(=O)c1nn(-c2cccc(Br)c2)cc1C(=O)c1cccc2ccccc12,18.2% (inactive)
22,COc1ccccc1NC(=O)c1ccc2nc(N3C(=O)CCC3=O)sc2c1,19.2% (inactive)
23,CC(Oc1ccc(F)cc1F)C(=O)/C=C/N(C)C (stereo unspecified),-4.4% (inactive)
24,Cc1cc(C)cc(OCC(=O)Nc2nc3ccc([N+](=O)[O-])cc3s2)c1,-19.8% (inactive)

# Source: PubChem BioAssay AID836 (Columbia University Molecular Screening Center, 2007)
